Screening results (PubChem)
HP1b binding inh = blocks HP1-beta chromodomain binding to methylated histone tails | AID 540317 | Potency, µM (top dose mostly 114 µM), hits mostly inhibitors | 390,000 compounds, 0.56% hits | AlphaScreen HP1-beta / biotin-H3K9me3 peptide binding | P83916; further: nearly all actives have a fitted effect of over 70% in size
Target sequence (P83916 whole entry, looked up): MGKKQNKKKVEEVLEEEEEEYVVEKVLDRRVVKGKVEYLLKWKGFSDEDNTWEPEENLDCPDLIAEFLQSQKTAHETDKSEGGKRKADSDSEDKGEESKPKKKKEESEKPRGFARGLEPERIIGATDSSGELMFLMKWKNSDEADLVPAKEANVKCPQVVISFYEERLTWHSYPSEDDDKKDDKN
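AlphaScreen: HP1-beta (50 nM) preformed 30 min with biotin-H3(1-18)K9me3 peptide (50 nM) in PBS pH 7.4, 0.01% Tween-20. Compound added for 30 min at RT, then streptavidin donor/nickel chelate acceptor beads (10 ug/mL) for 30 min.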
L3MBTL1 block = inhibitors of human L3MBTL1; Q9Y468; AlphaScreen L3MBTL1–H3K9me1 peptide binding; Potency, µM (highest dose often 57.1 µM), most hits filed as inhibitors; 230,000 compounds, 0.66% hits; AID 485360; further: nearly all actives have a fitted effect of over 60% in size
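AlphaScreen assay: L3MBTL1 (50 nM final) was preincubated 30 min at room temperature with biotinylated H3(1-15)K9me1 peptide (75 nM final), then 30 min with library compounds; streptavidin donor and nickel chelate acceptor beads (10 ug/mL final) added, 30 min dark.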
BAZ2B inh = inhibitors of human BAZ2B bromodomain; AlphaScreen BAZ2B-H3K14Ac peptide displacement; AID 504333; 360,000 compounds, 4.4% hits; Q9UIF8; Potency, µM (doses to about 114 µM), usual class: inhibitors; further: nearly all actives have a fitted effect of over 60% in size
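Protein-peptide AlphaScreen: BAZ2B 50 nM, b-H3K14Ac 50 nM, 1x PBS pH 7.4 + 0.01% Tween-20. Preincubation 30 min RT; cpd 30 min RT (top 110 uM); beads 20 min RT, light-protected.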
JMJD2A Tudor inh = JMJD2A Tudor domain (human) inhibition; O75164; AlphaScreen JMJD2A-Tudor / H3K4me3 peptide binding; Potency, µM (highest dose often 114 µM), hits mostly inhibitors; 390,000 compounds, 4.4% hits; further: nearly all actives have a fitted effect of over 50% in size
G9a inh = G9a (human) methyltransferase inhibition | Q96KQ7 | G9a H3K9 monomethylation, AlphaScreen, 2 h | Potency, µM (series often up to 102 µM), most hits filed as inhibitors | 350,000 compounds, 8.8% hits | AID 504332; further: nearly all actives have a fitted effect of over 75% in size
Target sequence (Q96KQ7 913-1193 limits assumed): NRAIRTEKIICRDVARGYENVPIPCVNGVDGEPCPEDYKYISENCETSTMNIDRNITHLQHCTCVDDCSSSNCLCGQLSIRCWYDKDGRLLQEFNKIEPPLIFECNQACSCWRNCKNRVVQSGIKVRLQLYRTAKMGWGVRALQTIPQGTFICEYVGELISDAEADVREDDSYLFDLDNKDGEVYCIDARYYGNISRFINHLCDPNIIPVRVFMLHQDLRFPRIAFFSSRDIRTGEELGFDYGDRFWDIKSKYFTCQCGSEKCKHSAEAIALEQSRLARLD
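AlphaScreen read-out: biotin-H3K9 peptide (500 nM) methylation by 20 nM enzyme with 20 uM SAM, 2 h at room temperature after 15 min compound preincubation; anti-monomethyl H3K9 antibody plus donor/acceptor beads, 10 min dark.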
Each line names hits and unclear results; the compound was inactive in the other large screens. Rows were chosen to be rich in hits. Some 11% of all compounds tested hit in one or more screens of this group. The call rests on the fitted dose curve; in most records, active means well fitted inhibition curve with a large enough effect; inconclusive means small, poorly fitted or top-dose-only effect; inactive means no such curve, though single readings can be large or run the other way.

CCC(Sc1nncn2c1cc1oc(C)cc12)C(=O)Nc1ccc(F)cc1 (centres undefined)	G9a inh inconclusive (no result: L3MBTL1 block)
CCN(CC)CCCNC(=O)c1ccc2c(c1)sc1nc(-c3ccc(C)cc3)cn12	BAZ2B inh 40µM, JMJD2A Tudor inh inconclusive, G9a inh 11µM (no result: L3MBTL1 block)
O=c1ccn(CCOc2ccc(Cl)cc2)c(=O)[nH]1	none
COc1ccc(CCC(C)NCc2cccc(Br)c2)cc1 (centres undefined)	none (no result: G9a inh)
O=C(COC(=O)c1ccc(O)cc1)Nc1ncc(Cl)cc1Cl	L3MBTL1 block inconclusive, BAZ2B inh 79µM, G9a inh inconclusive
CCOc1ccc2nc(NC(=O)CSc3nc4c(c(=O)n(C)c(=O)n4C)n3C(C)C)sc2c1	none
NC(=O)CC(NC(=O)c1ccccc1)c1ccc(NCc2ccc(F)c(F)c2)c([N+](=O)[O-])c1 (centres undefined)	BAZ2B inh inconclusive, JMJD2A Tudor inh inconclusive, G9a inh 71µM
COc1ccccc1/C=C1\SC(=S)N(CCC(=O)NNC(=O)c2ccccc2OC)C1=O	none (no result: L3MBTL1 block)
COc1cc(C(c2sc3nc(C)nn3c2O)N2CCN(c3ccccc3)CC2)cc(OC)c1OC (centres undefined)	none
CC(=O)N[C@H]1[C@H](O[C@@H]2c3ccc(c(Cl)c3)Oc3cc4cc(c3O[C@@H]3O[C@H](CO)[C@@H](O)[C@H](O)C3C)Oc3ccc(cc3Cl)C[C@H]3NC(=O)[C@@H](N)c5ccc(O)c(c5)Oc5cc(O)cc(c5)[C@H](NC3=O)C(=O)N[C@H]4C(=O)N[C@H]3C(=O)N[C@@H]2C(=O)N[C@@H](C(=O)O)c2cc(O)cc(O[C@H]4O[C@H](CO)[C@@H](O)C(O)[C@@H]4O)c2-c2cc3ccc2O)O[C@H](CO)[C@@H](O)[C@@H]1O (some centres undefined)	none (no result: HP1b binding inh, L3MBTL1 block, BAZ2B inh, JMJD2A Tudor inh)
O=C(CSc1nnnn1-c1ccc(F)cc1)Nc1ccccc1F	none (no result: G9a inh)
Cc1ccc(C)c(OCCC(=O)Nc2ccccc2C(=O)NC2CC2)c1	none (no result: BAZ2B inh, G9a inh)
COc1ccc(C(c2nnnn2C(C)(C)C)N2CCN(c3nc4ccccc4s3)CC2)cc1 (centres undefined)	none
Cc1nc(CSc2nnc(C)s2)cs1	G9a inh 45µM
CN(CC(=O)NCc1ccco1)S(=O)(=O)c1cccc2cccnc12	G9a inh 71µM (no result: L3MBTL1 block)
Cc1ccc(CN(C(=O)COc2ccc(C(C)C)cc2)C2CCS(=O)(=O)C2)o1 (centres undefined)	BAZ2B inh inconclusive, JMJD2A Tudor inh inconclusive, G9a inh inconclusive (no result: L3MBTL1 block)
O=Cc1coc2ccc3ccccc3c2c1=O	JMJD2A Tudor inh inconclusive, G9a inh 50µM
COc1ccc(/C=C/c2ccc3ccccc3[n+]2C)cc1OC	JMJD2A Tudor inh inconclusive, G9a inh 35µM (no result: L3MBTL1 block)
CCCOc1ccc(C2c3c(-c4ccccc4O)n[nH]c3C(=O)N2CCc2ccccc2)cc1OCC (centres undefined)	none (no result: L3MBTL1 block)
[N-]=[N+]=CC(=O)CC(c1ccccc1)N1C(=O)c2ccccc2C1=O (centres undefined)	L3MBTL1 block inconclusive, BAZ2B inh 31.6µM, JMJD2A Tudor inh 50.1µM, G9a inh inconclusive
COc1cccc(C(c2sc3ncnn3c2O)N2CCc3ccccc3C2)c1 (centres undefined)	G9a inh 7.1µM
Cc1cccc(-n2c(C)c(C)c3c(N)ncnc32)c1	JMJD2A Tudor inh inconclusive, G9a inh 50.1µM (no result: L3MBTL1 block)
COc1cc(/C=N\Nc2nc(-c3ccc(C)cc3)c(NC(C)=O)s2)ccc1O	HP1b binding inh 28.2µM, BAZ2B inh 39.8µM
CCc1nn(C)c(-c2n[nH]c(=S)n2N)c1Cl	BAZ2B inh inconclusive, JMJD2A Tudor inh 35µM, G9a inh inconclusive
CC(C)(C)c1ccc(C2C(C(=O)c3ccco3)=C(O)C(=O)N2CC2CCCO2)cc1 (centres undefined)	none (no result: L3MBTL1 block)
CC(=O)Nc1ccc(S(=O)(=O)Nc2ccc(C(=O)NCC(=O)O)cc2)cc1	G9a inh 20µM
CCC(=O)N1CCc2cc(Br)cc(S(=O)(=O)N3CCN(c4cccc(Cl)c4)CC3)c21	none (no result: L3MBTL1 block)
O=C(Cn1cc(SCc2ccccc2Cl)c2ccccc21)N1CCCCCC1	none (no result: L3MBTL1 block)
CCN(CC)S(=O)(=O)c1ccc(C(=O)Nc2nnc(CSC)o2)cc1	BAZ2B inh 79.4µM
COc1ccc2cc(C(c3nnnn3C3CCCC3)N3CCc4ccccc4C3)c(=O)[nH]c2c1 (centres undefined)	G9a inh 10µM (no result: BAZ2B inh)
O=C1CN(C(=O)CNC(=O)c2ccccc2Cl)c2ccccc2N1	none (no result: L3MBTL1 block)
Cc1ccc(C)c(SCC(=O)NNC(=O)c2ccccc2)c1	G9a inh 44.7µM (no result: L3MBTL1 block)
CCOc1ccccc1NC(=O)C(CC(C)C)NS(=O)(=O)c1ccc2c(c1)CCN2C(C)=O (centres undefined)	none (no result: L3MBTL1 block, BAZ2B inh)
Cc1cc(C)cc(NC(=O)c2cccc(C(=O)Nc3cc(C)cc(C)c3)c2)c1	none (no result: L3MBTL1 block)
NNc1nc2ccc(Cl)cc2s1	BAZ2B inh 50µM, JMJD2A Tudor inh 79µM, G9a inh 56µM
N#Cc1nc(Nc2cccc(-c3ccccc3)c2)nc(NC2CCCC2)n1	none (no result: HP1b binding inh, L3MBTL1 block, BAZ2B inh, G9a inh)
CC1(C)Oc2ccc3ccc(=O)oc3c2-c2cn[nH]c21	G9a inh inconclusive
Cc1cc(/C=C2\C(=N)N3N=C(c4ccco4)SC3=NC2=O)c(C)n1Cc1ccccc1	L3MBTL1 block inconclusive, BAZ2B inh inconclusive, JMJD2A Tudor inh 45µM, G9a inh 28µM
Cn1cc(C(=O)NCc2ccc(Cl)cc2)c(=O)c2cc(S(=O)(=O)N3CCCCCC3)ccc21	none (no result: L3MBTL1 block, BAZ2B inh)
C#Cc1ccc([C@@H]2C=C(C(=O)OCC=C)O[C@H](OCCCCO)C2)cc1	BAZ2B inh 50.1µM, G9a inh inconclusive
CCn1c([N+](=O)[O-])nc2c1c(=O)[nH]c(=O)n2C	G9a inh 40µM
CCc1cccc(NS(=O)(=O)c2csc(C(N)=O)c2)c1	none (no result: L3MBTL1 block)
COc1cccc(/C=C2\SC(=S)N(NS(=O)(=O)c3ccc(C)cc3)C2=O)c1OC	BAZ2B inh inconclusive (no result: HP1b binding inh, L3MBTL1 block, JMJD2A Tudor inh)
CS(=O)(=O)N1CCN(Cc2ccc(C(F)(F)F)cc2)CC1	HP1b binding inh inconclusive, BAZ2B inh inconclusive, JMJD2A Tudor inh 1.58µM, G9a inh 3.16µM (no result: L3MBTL1 block)
O=C(CN1CCCc2ccccc21)N/N=C/c1ccc(O)cc1O	JMJD2A Tudor inh inconclusive, G9a inh 79µM
CC(C)OC(=O)c1cc(=O)[nH]c2ccccc12	none
CC[n+]1c(/C=C/C=C/N(C(C)=O)c2ccccc2)sc2cc(OC)ccc21	HP1b binding inh inconclusive, BAZ2B inh 45µM, JMJD2A Tudor inh 56µM, G9a inh inconclusive
